Source: PubChem BioAssay (National Center for Advancing Translational Sciences (NCATS))
HTT-AS act: Primary qHTS for Identification of Small Molecule Activators of Huntingtin-Antisense Promoter Activity | AID 1508624, 2021 | Potency, µM (highest dose often 57.5 µM), for the others: at the highest dose activity change, positive = activation, most hits filed as activators | actives 0.24% (n = 48,000) | HEK293 HTT-AS promoter firefly luciferase reporter, 24 h; response scale: percent change from vehicle, -100% = no light; note: nearly all actives have a fitted effect of over 55% in size
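HEK293 cells carrying firefly luciferase reporters were seeded at 2,500 per well in Opti-MEM and cultured for 24 h. They were then treated with compounds at up to 57.5 uM final for 24 h at 37 degrees C before Dual-Glo luminescence readout.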
FH mod: Identification of activators of human fumarate hydratase by quantitative high-throughput screening; actives 0.22% (n = 54,000); FH coupled MDH/diaphorase resazurin fluorescence, 15 min; Potency, µM (top dose mostly 79.9 µM), for the others: top-dose activity change, negative = inhibition, actives largely listed as inhibitors; Fumarate hydratase, mitochondrial (Homo sapiens), P07954; AID 1347055, 2019; note: % is set by controls: 0 for no effect and ±100 for the full control effect; the screen sought activators but most active calls are inhibition curves; nearly all actives have a fitted effect of over 45% in size
Target sequence (P07954 whole entry, looked up): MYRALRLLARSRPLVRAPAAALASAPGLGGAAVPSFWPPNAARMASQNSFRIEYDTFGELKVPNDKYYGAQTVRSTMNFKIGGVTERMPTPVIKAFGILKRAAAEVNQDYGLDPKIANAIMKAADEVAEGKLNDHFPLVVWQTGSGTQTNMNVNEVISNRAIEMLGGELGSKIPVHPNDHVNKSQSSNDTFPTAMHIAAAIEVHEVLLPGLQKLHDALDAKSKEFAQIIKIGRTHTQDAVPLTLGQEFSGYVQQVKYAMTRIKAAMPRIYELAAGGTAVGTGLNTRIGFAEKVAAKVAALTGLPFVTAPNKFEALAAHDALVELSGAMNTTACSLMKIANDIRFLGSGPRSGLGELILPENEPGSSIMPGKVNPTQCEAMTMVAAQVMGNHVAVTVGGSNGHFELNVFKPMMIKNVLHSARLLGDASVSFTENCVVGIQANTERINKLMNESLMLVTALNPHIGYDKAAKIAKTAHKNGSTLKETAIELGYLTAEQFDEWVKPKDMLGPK
HTT prom inh: Primary qHTS for Identification of Small Molecule Inhibitors of Huntingtin Promoter Activity. HEK293 HTT promoter firefly luciferase reporter, 24 h. Potency, µM (highest dose often 57.5 µM), for the others: at the top dose activity change, negative = inhibition, hits mostly inhibitors. actives 0.93% (n = 48,000); note: nearly all actives have a fitted effect of over 50% in size
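Firefly luciferase signal from promoter-reporter HEK293 cells was scaled between vehicle (0%) and zero RLU (-100%). Compounds were tested at final concentrations of up to 57.5 uM over 24 h at 37 degrees C. PTC124 at 50 uM final served as control inhibitor.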
* marks the source's active call; other numbers are inactive results; ? = inconclusive; . = not tested or not shown; [ ] = remark or other dose. In the library only some 1.3% were active in any assay of this set; here they are far more common. Calls come from the whole dose curve; as a rule, active = well fitted curve in the direction sought with a large enough effect; inconclusive = small, poorly fitted or top-dose-only effect, or another doubt; inactive = no such curve, though single readings can be large; an effect the other way counts as inactive or inconclusive. Potency is the fitted concentration of half-maximal effect.

SMILES | HTT-AS act | FH mod | HTT prom inh
Cc1cccc(-c2nc(CSCC(=O)N3CCN(c4ccccc4)CC3)c(C)o2)c1 | -30.0% | ? | ?
O=C(/C=C/c1ccc(O)cc1)OCC1OC(O)C(OC2OC(CO)C(O)C(O)C2O)C(O)C1O (stereo unspecified) | . | 1.3%[53.3 µM] | .
CCc1ccccc1NC(=O)c1ccc2[nH]c(C)c(C)c2c1 | 8.91µM* | -16.1% | 54.0%
COc1ccc(NS(=O)(=O)c2ccc3c(c2)CCCN3C(=O)C2CCC2)cc1OC | -29.3% | -15.2% | 1.78µM*
[N-]=[N+]=Nc1ccc(C(=O)CSC[C@H](NC(=O)CC[C@H](N)C(=O)O)C(=O)NCC(=O)O)cc1 | . | 31.6µM* | .
COC(=O)CSCc1nc(-c2ccc(C(=O)OC)cc2)oc1C | -90.1% | -21.7% | 2µM*
O=C(O)CSc1cc(NS(=O)(=O)c2ccc(Br)cc2)c2ccccc2c1O | . | 15.8µM* | .
COc1ccc(-c2noc(CSc3nc4ccccc4[nH]3)n2)cc1 | -44.1% | -16.9% | ?
O=C(NCCc1ccccc1)c1nn(-c2ccccc2F)nc1CO | -24.9% | -4.5% | -29.0%
C[C@@H]1CC[C@]2(C)C3(C)CC[C@@]2(OC3=O)[C@@]12C[C@H](c1ccoc1)OC2=O | . | 3.1%[53.3 µM] | .
Cc1cc(C)cc(NC(=O)c2cc(S(=O)(=O)NCCC3=CCCCC3)ccc2F)c1 | -22.0% | ? | -14.3%
CC1CCC(n2c3cnccc3c3cnc(Nc4ccc5c(n4)CCN(C(=O)CO)C5)nc32)CC1 (stereo unspecified) | . | -3.5% | .
CC(C)c1ccc(N2C(=O)CSC23C(=O)N(Cc2ccccc2F)c2ccccc23)cc1 (stereo unspecified) | 0.5% | -30.6% | -19.7%
CCOc1ccc(CCNC(=O)CCCc2cc(-c3ccc(OCC)cc3)on2)cc1 | -77.5% | 1.3% | 0.316µM*
Nc1nc(Nc2ccc(S(N)(=O)=O)cc2)n(C(=S)Nc2c(F)cccc2F)n1 | . | 11.9% | .
COC(=O)c1c(C)oc2ccc(N(C(=O)c3ccncc3)S(=O)(=O)c3ccc(OC)cc3)cc12 | -68.4% | ? | 2.24µM*
CC(C)Oc1ccc(CNC(=O)Nc2ccc3c(c2)N(C)C(=O)c2ccccc2S3)cc1 | -50.3% | ? | 25.1µM*
CNS(=O)(=O)c1ccccc1Nc1nc(Nc2ccc(N3CCN(C)CC3)cc2OC)ncc1Br | . | -17.6% | .
CCOC(=O)c1csc(Nc2ccc(Cl)cc2)n1 | . | 2.2% | .
CCOC(=O)[C@H](CCc1ccccc1)N[C@@H](C)C(=O)N1C2CCCCC2C[C@H]1C(=O)O (stereo partly specified) | . | 21.3% | .
NS(=O)(=O)c1cccc2c1c([N+](=O)[O-])cc1nc(O)c(O)nc12 | . | 17.8µM* | .
CCc1ccc(S(=O)(=O)N(C(=O)c2ccncc2)c2ccc3oc(C)c(C(=O)OC)c3c2)cc1 | -86.8% | -25.2% | 12.6µM*
Fc1ccc(Nc2nc3nonc3nc2Nc2cccc(C(F)(F)F)c2)cc1 | -94.8% | ? | 1.26µM*
COc1cc2[nH]c(=O)n(Cc3ccc(C(=O)N4CCN(c5ccc(Cl)cc5)CC4)cc3)c(=O)c2cc1OC | -49.9% | -12.1% | 14.1µM*
CCOC(=O)N1CCc2c(sc(NCc3cccs3)c2C(=O)Nc2ccc(OC)cc2OC)C1 | -90.6% | -32.9% | 7.94µM*
SMILES | HTT-AS act | FH mod | HTT prom inh
CCOC(=O)c1c(C)oc2ccc(N(C(=O)Oc3ccccc3)S(=O)(=O)c3ccc(CC)cc3)cc12 | -29.0% | -19.6% | -25.1%
CC(C)n1nc(Cc2cccc3ccccc23)c2c(N)ncnc21 | . | -8.8% | .
COC1=CC(=O)C=C(C)C12Oc1c(Cl)c(OC)cc(OC)c1C2=O (stereo unspecified) | . | -4.9%[53.3 µM] | .
COc1c(N2CC3CCCNC3C2)c(F)cc2c(=O)c(C(=O)O)cn(C3CC3)c12 (stereo unspecified) | . | -4.7% | .
CC(C)c1ccc(Nc2c(-c3ccccn3)nc3ccccn23)cc1 | -66.9% | 22.1% | 25.1µM*
COc1ccc(N2CCN(c3ncnc4c3nc3n4CCCCC3)CC2)cc1 | -55.4% | -25.5% | ?
CC1CCN(C(=O)c2cc(-c3ccc(Cl)cc3)on2)CC1 | 2µM* | -10.2% | 74.3%
O=C(Nc1cccnn1)N1CCC(=Cc2cccc(Oc3ccc(C(F)(F)F)cn3)c2)CC1 | . | -8.2% | .
C=C[C@H]1[C@H](O[C@@H]2O[C@H](CO)[C@@H](O)[C@H](O)[C@H]2O)OC=C(C(=O)OC)[C@H]1CCOC(=O)c1cc(O)c(O)c(O)c1 | . | 0.3%[53.3 µM] | .
CCOc1ccc(CCNC(=O)CCCn2c(=O)c3cccn3c3ccccc32)cc1 | -19.7% | -4.2% | -19.9%
COc1cccc(NC(=O)CSc2nnc(-c3cccc(OC)c3)o2)c1 | 14.1µM* | -20.0% | 60.4%
O=c1[nH]c2ccc(NCc3ccc(-c4ccccc4)o3)cc2[nH]1 | -32.2% | 1.3% | ?
Cc1cccc(N2CCN(C(=O)C3CCN(c4ncnc5c4nc4n5CCCCC4)CC3)CC2)c1C | -34.4% | ? | ?
CC/C=C/CC1=C(CCCCC(CCC(=O)O)OC(C)=O)CCC1=O (stereo unspecified) | . | -2.2%[53.3 µM] | .
Cc1nc2c(C(=O)NCCc3ccc(Cl)cc3)c[nH]n2c(=O)c1Cc1ccccc1F | -17.4% | ? | -8.9%
Cc1ccc(NS(=O)(=O)c2ccc3c(c2)CCCN3C(=O)C2CCC2)c(C)c1 | -12.6% | -21.5% | ?
COc1ccc(C)c2sc(NC(=O)c3ccncc3)nc12 | . | -5.2% | .
O=C1NCCSc2c1sc1ccc(O)cc21 | . | -10.0% | .
COc1ccc(CNC(=O)Nc2ccc3c(c2)N(C)C(=O)c2ccccc2S3)cc1OC | -28.8% | ? | ?
CC(=O)c1c(C)oc2ccc(N(C(=O)c3ccncc3)S(=O)(=O)c3ccc(C)cc3C)cc12 | -44.7% | -30.7% | 28.2µM*
CC[C@H]1CN(c2nc(N)c(C(N)=O)nc2Cl)CCN1C1CCN(Cc2ccc(Cl)cc2)CC1 | . | -0.4% | .
CC(=O)c1c(C)oc2c1cc(NS(=O)(=O)c1ccc(Br)cc1)c1ccccc12 | -39.3% | -14.1% | ?
COc1cc2c(cc1OC)N1C(=O)C[C@]34C=CCN5CC[C@@H]2[C@@H](CC3)[C@]514 | . | 17.5%[53.3 µM] | .
